Test results reported in the supplement of paper PMC8728848.
The full list was thinned out, with the strongest signals kept by preference.

Columns and labels:
Assay in all cases: glycan array binding signal (z-score within array); higher = stronger binding
Conditions in all cases: glycan notation: IUPAC condensed, linker removed
[1] = target: Fuc(a1-2)Gal(b1-4)GlcNAc(b1-2)Man(a1-3)[Fuc(a1-2)Gal(b1-4)GlcNAc(b1-2)Man(a1-6)]Man(b1-4)GlcNAc(b1-4)[Fuc(a1-6)]GlcNAc
Method in brief: (§1)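 Arrays were curated from the Consortium for Functional Glycomics database, 3228 in total, and kept only where the protein sequence was available. Binding is expressed as a within-array Z-score. This score was averaged across arrays of the same protein sequence at different concentrations or buffers and across linkers, and negative values can be read as non-binding.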

[2] = target: Fuc(a1-2)Gal(b1-4)[Fuc(a1-3)]GlcNAc(b1-3)GalNAc
Method in brief: as §1

[3] = target: Fuc(a1-2)Gal6S(b1-4)GlcNAc
Method in brief: as §1

[4] = target: Fuc(a1-2)[Gal(a1-3)]Gal(b1-3)GlcNAc(b1-2)Man(a1-3)[Fuc(a1-2)[Gal(a1-3)]Gal(b1-3)GlcNAc(b1-2)Man(a1-6)]Man(b1-4)GlcNAc(b1-4)[Fuc(a1-6)]GlcNAc
Method in brief: as §1

[5] = target: Fuc(a1-2)[Gal(a1-3)]Gal(b1-4)[Fuc(a1-3)]GlcNAc(b1-3)GalNAc
Method in brief: as §1

[6] = target: Fuc(a1-2)[GalNAc(a1-3)]Gal(b1-4)GlcNAc(b1-3)Gal(b1-4)GlcNAc
Method in brief: as §1

Gal(a1-2)Gal = target: Gal(a1-2)Gal
Method in brief: as §1

Gal(b1-2)Gal = target: Gal(b1-2)Gal
Method in brief: as §1

[7] = target: Gal(b1-3)GalNAc(a1-3)[Fuc(a1-2)]Gal(b1-4)Glc
Method in brief: as §1

[8] = target: Gal(b1-3)GlcNAc(b1-3)Gal(b1-4)Glc
Method in brief: as §1

[9] = target: Gal(b1-3)GlcNAc(b1-3)GalNAc
Method in brief: as §1

[10] = target: Gal(b1-3)[Fuc(a1-4)]GlcNAc(b1-2)Man(a1-3)[Gal(b1-3)[Fuc(a1-4)]GlcNAc(b1-2)Man(a1-6)]Man(b1-4)GlcNAc(b1-4)[Fuc(a1-6)]GlcNAc
Method in brief: as §1

[11] = target: Gal(b1-3)[Fuc(a1-4)]GlcNAc(b1-3)Gal(b1-3)[Fuc(a1-4)]GlcNAc
Method in brief: as §1

Gal(b1-4)Gal = target: Gal(b1-4)Gal
Method in brief: as §1

[12] = target: Gal(b1-4)GlcNAc(b1-6)Gal(b1-4)GlcNAc
Method in brief: as §1

Gal3S(b1-4)Glc6S = target: Gal3S(b1-4)Glc6S
Method in brief: as §1

[13] = target: Gal3S(b1-4)[Fuc(a1-3)]Glc6S
Method in brief: as §1

[14] = target: GalNAc(a1-3)Fuc(a1-2)Gal(b1-4)GlcNAc(b1-3)[GalNAc(a1-3)Fuc(a1-2)Gal(b1-4)GlcNAc(b1-6)]GalNAc
Method in brief: as §1

GalNAc(b1-3)Gal = target: GalNAc(b1-3)Gal
Method in brief: as §1

[15] = target: GalNAc(b1-4)GlcNAc(b1-2)Man(a1-3)[GalNAc(b1-4)GlcNAc(b1-2)Man(a1-6)]Man(b1-4)GlcNAc(b1-4)GlcNAc
Method in brief: as §1

Glc(a1-4)Glc = target: Glc(a1-4)Glc
Method in brief: as §1

GlcA(b1-3)Gal = target: GlcA(b1-3)Gal
Method in brief: as §1

[16] = target: GlcNAc(a1-4)Gal(b1-4)GlcNAc(b1-3)Gal(b1-4)GlcNAc
Method in brief: as §1

[17] = target: GlcNAc(a1-4)Gal(b1-4)GlcNAc(b1-3)Gal(b1-4)GlcNAc(b1-3)Gal(b1-4)GlcNAc
Method in brief: as §1

[18] = target: GlcNAc(a1-4)Gal(b1-4)GlcNAc(b1-3)Gal(b1-4)[Fuc(a1-3)]GlcNAc(b1-3)Gal(b1-4)[Fuc(a1-3)]GlcNAc
Method in brief: as §1

[19] = target: GlcNAc(b1-4)Gal(b1-4)GlcNAc
Method in brief: as §1

[20] = target: Kdn(a2-3)Gal(b1-4)[Fuc(a1-3)]GlcNAc
Method in brief: as §1

[21] = target: Man(a1-2)Man(a1-3)[Man(a1-2)Man(a1-6)]Man(a1-6)[Man(a1-2)Man(a1-2)Man(a1-3)]Man
Method in brief: as §1

[22] = target: Man(a1-2)Man(a1-3)[Man(a1-6)]Man(a1-6)[Man(a1-2)Man(a1-3)]Man(b1-4)GlcNAc(b1-4)GlcNAc
Method in brief: as §1

Man(a1-3)[Man(a1-6)]Man = target: Man(a1-3)[Man(a1-6)]Man
Method in brief: as §1

B1: NanH (Corynebacterium diphtheriae), C6JSW6 (protein)
chain: MYSSNRTYSRAILGLSAVLTLSFTSLVAPVNAEEPETVVPATAELEGEVAATLPSAETGLLDAAPPKPVARGAAGDLQLPAVNEKEVFEEGRVIRAPEPDQSRCYRIPALVTAKNGDLLLAFDNRYGGGDGAKTWCRDAPYENMKRINRQNMQTDIQLYRSVDNGQSFEDFGYIAQGTADVRELSYTDPALVTDRTTGKIFAFFVRAYDYRVGQSSAGFNEGDVEAEIQKRDVQDTVVVESLDGGQTWGNMRLLSALTAKVSSISTGDTIFDGRGRFVTSGAGIQLQYGEHAGRLIVPISVDIDPKDSAKFINLAIYSDDHGQTWQAGIGTAGGAGFSGDVSKIVELSDGRLMMSSKDNDKPRWVSYSEDQGENWSTPKRKIIAPPQHPEKHNTGINVGLIRAYPNAPENSAAARVLLYSAPIDQRYSHKHTEDGRNNGWVMGSCDDGKTWSFGRQIEKNRFQYSSMTVMSDGNIGMVYESGDFSTGMNLKFAKFNMAWLGADCHSNEALGLTGDIDKEIVEAQEKAAEATKEAQEAAEKVQKLTEELAAARKENDELKNQVKGFKEAVGDLANEAEDLADKVFKLETAVTEAKEKATVAEKAASDAVTQLQKAESIAEEQKAKAESAAAEAQALREKLERLEGSILTVKENPEAEEIADLSSTAKDAADAARRAATDANGALSGQKQDEEKPAMGLMGILKVLAGIIPLVAIIATIFQTFRLPFNIPGMR
How did the “glycan array binding signal (z-score)” value [1] turn out when B1 was run?
The value was 1.01.

And the “glycan array binding signal (z-score)” value [2]?
Its value is 3.22.

What about the “glycan array binding signal (z-score)” value [3] of the same binder?
The value was 0.001.

And the “glycan array binding signal (z-score)” value [4]?
Its value is 1.3.

And the “glycan array binding signal (z-score)” value [5]?
The value was -0.377.

And the “glycan array binding signal (z-score)” value [6]?
The value was 0.149.

What about the “glycan array binding signal (z-score)” value (Gal(a1-2)Gal) of the same binder?
Its value is -1.72.

What about the “glycan array binding signal (z-score)” value (Gal(b1-2)Gal) of the same binder?
The value was 2.93.

And the “glycan array binding signal (z-score)” value [7]?
Its value is 1.05.

And the “glycan array binding signal (z-score)” value [8]?
Its value is -1.28.

And the “glycan array binding signal (z-score)” value [9]?
Its value is -1.71.

What about the “glycan array binding signal (z-score)” value [10] of the same binder?
Its value is 2.84.

And the “glycan array binding signal (z-score)” value [11]?
Its value is -0.787.

What about the “glycan array binding signal (z-score)” value (Gal(b1-4)Gal) of the same binder?
Its value is -1.5.

And the “glycan array binding signal (z-score)” value [12]?
Its value is 1.11.

And the “glycan array binding signal (z-score)” value (Gal3S(b1-4)Glc6S)?
Its value is -0.269.

What about the “glycan array binding signal (z-score)” value [13] of the same binder?
Its value is -0.594.

And the “glycan array binding signal (z-score)” value [14]?
Its value is 0.818.

What about the “glycan array binding signal (z-score)” value (GalNAc(b1-3)Gal) of the same binder?
The value was -1.91.

What about the “glycan array binding signal (z-score)” value [15] of the same binder?
The value was 3.38.

What about the “glycan array binding signal (z-score)” value (Glc(a1-4)Glc) of the same binder?
The value was -0.111.

And the “glycan array binding signal (z-score)” value (GlcA(b1-3)Gal)?
The value was 2.74.

What about the “glycan array binding signal (z-score)” value [16] of the same binder?
Its value is 3.02.

And the “glycan array binding signal (z-score)” value [17]?
The value was -1.05.

And the “glycan array binding signal (z-score)” value [18]?
Its value is 3.97.

And the “glycan array binding signal (z-score)” value [19]?
The value was -0.683.

What about the “glycan array binding signal (z-score)” value [20] of the same binder?
The value was -0.213.

What about the “glycan array binding signal (z-score)” value [21] of the same binder?
Its value is 3.74.

And the “glycan array binding signal (z-score)” value [22]?
Its value is -0.263.

What about the “glycan array binding signal (z-score)” value (Man(a1-3)[Man(a1-6)]Man) of the same binder?
Its value is -0.151.
